Nrf2 block: Nrf2 qHTS screen for inhibitors; 2.1% of 360,000 active; Potency, µM (series often up to 46 µM), for the others: top-dose activity change, negative = inhibition, actives largely listed as inhibitors; AID 504444, 2011; A549 ARE-Fluc reporter, luciferase luminescence, 18-24 h; also: potency is read from the fitted curve at half-maximal effect; % is scaled to controls: 0 for no effect and ±100 for the full control effect; nearly all actives have a fitted effect of over 60% in size
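Concentration-response testing used A549 ARE_Fluc cells at 5000 cells/well. Following an 18-24 h compound incubation, viability was read by fluorescence (Ex 405/Em 525) and luciferase output by luminescence.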
Mito fusion yeast: qHTS Assay for Small Molecule Inhibitors of Mitochondrial Division or Activators of Mitochondrial Fusion; Potency, µM (highest dose often 46.1 µM), for the others: at the highest dose growth rescue (activation), actives largely listed as activators; S. cerevisiae fusion-defective mutant growth rescue, CellTiterGlo 48 h; 0.23% of 320,000 active; also: potency is read from the fitted curve at half-maximal effect; % of control where 0% means no effect; nearly all actives have a fitted effect of over 45% in size
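Read-out: ATP-based luminescence (CellTiterGlo, 10 min ambient) reporting growth of fusion-defective ts yeast after 48 hours at 37C on glycerol/ethanol YPEG medium in the presence of compound.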
A549 tox: Nrf2 qHTS screen for inhibitors: counterscreen for cytotoxicity; A549 ARE-Fluc cells, CellTiter-Fluor viability, 18-24 h; Potency, µM (doses to about 46 µM), for inactives: at the highest dose activity change, negative = cytotoxicity, hits mostly inhibitors; 0.16% of 390,000 active; also: potency is read from the fitted curve at half-maximal effect; % is scaled to controls: 0 for no effect and ±100 for the full control effect
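Cytotoxicity counterscreen: CellTiter-Fluor fluorescence was measured in A549 ARE_Fluc cells after 18-24 h of compound exposure in a concentration series. The subsequent BugLite luminescent read reports ARE-luciferase activity.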
rTrxR1 inhibitor: qHTS Assay for Inhibitors of Mammalian Selenoprotein Thioredoxin Reductase 1 (TrxR1): qHTS. Thioredoxin reductase 1, cytoplasmic (Rattus norvegicus), O89049. recombinant rTrxR1, NADPH fluorescence consumption, selenite substrate. Potency, µM (highest dose often 114 µM), inactives show at the top dose activity change, negative = inhibition, most hits filed as inhibitors. 1% of 390,000 active; also: potency is read from the fitted curve at half-maximal effect; % is scaled to controls: 0 for no effect and ±100 for the full control effect; nearly all actives have a fitted effect of over 65% in size
Target sequence (O89049 whole entry, looked up): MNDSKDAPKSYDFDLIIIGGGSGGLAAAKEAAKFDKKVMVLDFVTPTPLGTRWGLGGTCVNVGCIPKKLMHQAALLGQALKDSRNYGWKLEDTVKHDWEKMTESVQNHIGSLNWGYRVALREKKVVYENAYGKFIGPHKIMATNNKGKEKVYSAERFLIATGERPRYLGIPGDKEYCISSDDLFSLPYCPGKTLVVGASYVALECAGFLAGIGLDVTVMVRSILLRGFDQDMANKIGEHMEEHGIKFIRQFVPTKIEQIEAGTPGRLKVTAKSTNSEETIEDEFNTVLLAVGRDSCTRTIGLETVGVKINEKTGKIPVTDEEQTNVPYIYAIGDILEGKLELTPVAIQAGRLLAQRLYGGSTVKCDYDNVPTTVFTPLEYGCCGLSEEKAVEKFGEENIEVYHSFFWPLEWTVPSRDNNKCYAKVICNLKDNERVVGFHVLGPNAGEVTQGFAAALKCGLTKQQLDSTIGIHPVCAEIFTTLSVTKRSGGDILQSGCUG
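Rat TrxR1 (90 nM in the dispensed reagent) was pre-reduced with 400 uM NADPH for 5 min at room temperature, then incubated with compound for 15 min. After 400 uM selenite was added, NADPH fluorescence (Ex 340/Em 450 nm) was followed for 8 min.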
IDH1 R132H inh: qHTS for Inhibitors of mutant isocitrate dehydrogenase 1 (IDH1): qHTS. Isocitrate dehydrogenase [NADP] cytoplasmic (Homo sapiens), O75874. IDH1-R132H enzyme, NADPH consumption, diaphorase/resazurin fluorescence. Potency, µM (highest dose often 76.6 µM), for inactives: at the top dose activity change, negative = inhibition, most hits filed as inhibitors. 0.093% of 390,000 active. AID 602179, 2012; also: potency is read from the fitted curve at half-maximal effect; % is scaled to controls: 0 for no effect and ±100 for the full control effect; nearly all actives have a fitted effect of over 65% in size
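IDH1-R132H (0.5 ug/mL) preincubated 30 min with compound, then NADPH (0.016 mM) and alpha-KG (2 mM) added; 80 min at RT, pH 7.5. Remaining NADPH coupled via diaphorase/resazurin to fluorescence (540/590 nm); concentration-response curves normalized to no-enzyme control.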
TrxR1 substrate: qHTS Assay for Substrates of Mammalian Selenoprotein Thioredoxin Reductase 1 (TrxR1): qHTS | purified TrxR1 substrate turnover, NADPH consumption readout | Potency, µM (doses to about 114 µM), without a hit: top-dose activity change, negative = substrate turnover | 0.01% of 390,000 active; also: potency is read from the fitted curve at half-maximal effect; % is scaled to controls: 0 for no effect and ±100 for the full control effect; nearly all actives have a fitted effect of over 50% in size
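Rat TrxR1, dispensed at 90 nM, was prereduced with 400 uM NADPH (final) for 5 min at ~22 deg C, then incubated with compound 15 min before 400 uM selenite. A first-read NADPH fluorescence drop versus no-compound background flagged substrates.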
Resorufin autofl: qHTS for Inhibitors of mutant isocitrate dehydrogenase 1 (IDH1): Cherrypicks Autofluorescence Interference; shares compounds with IDH1 R132H inh; Resorufin detection reagent fluorescence interference, cell-free; inhibition of signal, % at 51.2 µM; 750 tested, under 10 active; AID 623980, 2012;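 also: 0% = wells with normal resorufin and full inhibition = wells lacking resorufin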
WT IDH1 inh: qHTS for Inhibitors of mutant isocitrate dehydrogenase 1 (IDH1): Cherrypicks in WT IDH1; shares compounds with IDH1 R132H inh; WT IDH1 enzyme, NADPH diaphorase/resazurin fluorescence; Potency, µM (doses to about 115 µM), for inactives: top-dose activity change, negative = inhibition, hits mostly inhibitors; 9% of 750 active; AID 623995, 2012;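 also: potency is read from the fitted curve at half-maximal effect; 0% = full WT IDH1 enzyme control and full inhibition = no enzyme wells; nearly all actives have a fitted effect of over 55% in size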
IDH1 R132H conf: qHTS for Inhibitors of mutant isocitrate dehydrogenase 1 (IDH1): Confirmation of Cherrypicks; Potency, µM (top dose mostly 76.6 µM), without a hit: at the highest dose activity change, negative = inhibition, hits mostly inhibitors; IDH1 R132H enzyme, NADPH diaphorase/resazurin fluorescence; 83% of 750 active; shares compounds with IDH1 R132H inh; also: potency is read from the fitted curve at half-maximal effect; nearly all actives have a fitted effect of over 50% in size
* = called active by the depositor; i = inactive; ? = inconclusive; nt = no result given; [ ] = another dose, or the depositor's remark. Shown are actives, neighbours in structure and some others; about 3.1% of the full set was active somewhere. Calls follow the shape of the dose curve; as a rule, active = well fitted curve in the direction sought with a large enough effect; inconclusive = small, poorly fitted or top-dose-only effect, or another doubt; inactive = no such curve, though single readings can be large; an effect the other way counts as inactive or inconclusive.

SMILES	Nrf2 block	Mito fusion yeast	A549 tox	rTrxR1 inhibitor	IDH1 R132H inh	TrxR1 substrate	Resorufin autofl	WT IDH1 inh	IDH1 R132H conf
O=C(Nc1cc(F)ccc1F)c1ccc(-n2cncn2)c([N+](=O)[O-])c1	-13.8%	-2.0%	0.7%	12.3%	2.7%	-2.0%	nt	nt	nt
CCn1cc(S(=O)(=O)c2ccccc2)c(=O)c2cc(F)c(N3CCCCCC3)cc21	?	nt	?	70.7%	?	47.0%	1.6	5.4%	20µM*
COc1cc(/C=C(\C#N)C(=O)Nc2cccc(C(=O)O)c2)ccc1OCc1ccc(F)cc1	3.5%	5.1%	-2.7%	-7.1%[57.1 µM]	-9.0%	-3.4%[57.1 µM]	nt	nt	nt
COc1cccc(C2c3c(-c4ccccc4O)n[nH]c3C(=O)N2Cc2ccco2)c1 (stereo unspecified)	16.6%	7.3%	8.0%	5.9%	52.1µM*	1.2%	0.4	-4.7%	39.8µM*
Cn1c2ccccc2c(=O)c2c(=O)n(C3CCCCCC3)c(C3CCCCC3)nc21	-4.1%	24.4%	0.7%	-6.3%	9.27µM*	-16.8%	3.9	14.1µM*	2.82µM*
Cc1ccc(NS(=O)(=O)c2cc3c(cc2N(C)C)CCC(=O)N3)cc1C	13.3%	nt	2.5%	nt	nt	nt	nt	nt	nt
Nc1c(Cl)ncnc1NCCO	5.3%	8.5%	-0.7%	-3.5%[57.1 µM]	8.0%	-5.0%[57.1 µM]	nt	nt	nt
COc1cccc(C(C(=O)NC2CCCCC2)N(C(=O)c2cccs2)c2ccc3c(c2)OCO3)c1 (stereo unspecified)	?	8.5%	-3.4%	0.6%	?	-6.9%	-0.8	-4.6%	-22.8%
CCCCOc1cccc(C2c3c(-c4cc(C)ccc4O)n[nH]c3C(=O)N2CCOC)c1 (stereo unspecified)	-5.9%	nt	-12.5%	17.3%	31.6µM*	-5.1%	-11.0	-0.1%	22.4µM*
CSc1ccc(/C=C2\C=Cc3cc([N+](=O)[O-])ccc32)cc1	nt	nt	nt	?	nt	-8.9%	nt	nt	nt
COc1cccc(N2C(=O)C(CC(=O)Nc3ccccc3)N(CCc3sccc3C)C2=O)c1 (stereo unspecified)	-8.3%	nt	-11.0%	6.1%	-2.1%	-3.0%	nt	nt	nt
CCN(CC)CCN(C)c1ccc(/C=C/c2ccnc3ccccc23)cc1	nt	nt	nt	-4.0%	nt	-3.2%	nt	nt	nt
CCCCC(C(=O)NC1CCCC1)N(C(=O)c1snc(C(N)=O)c1N)c1ccc(C)cc1 (stereo unspecified)	?	4.3%	9.4%	9.9%	?	-1.8%	-4.3	-0.4%	?
Cc1cccn2c(=O)c(/C=C(\C#N)S(=O)(=O)c3ccccc3)c(N3CCC(C(N)=O)CC3)nc12	5.1%	-1.5%	-2.5%	14.1%	?	3.4%	0.9	-0.6%	39.8µM*
Cc1ccc(C)c(S(=O)(=O)c2cn(C)c3cc(N4CCCCC4C)c(F)cc3c2=O)c1 (stereo unspecified)	-15.0%	nt	-4.1%	27.9%	?	17.7%	4.1	3.0%	15.8µM*
COc1cc(N(C(=O)Cc2cccs2)C(C(=O)NC2CCCCC2)c2cccc(OC)c2OC)ccc1-n1cnnn1 (stereo unspecified)	-23.2%	-2.8%	-11.3%	-15.0%[11.4 µM]	?	-8.3%[11.4 µM]	2.2	-1.6%	?
O=C(c1ccco1)N(CCC(c1ccccc1)c1ccco1)Cc1ccco1 (stereo unspecified)	-1.3%	?	3.0%	?	-14.2%	-1.7%	nt	nt	nt
Cc1cc(-c2csc(N)n2)c(C)n1C	5.2%	-1.2%	-9.0%	?	6.6%	-3.1%	nt	nt	nt
CN(C)c1ccc(/C=C/c2cc3ccccc3cn2)cc1	nt	nt	nt	-14.6%	nt	-7.9%	nt	nt	nt
CC1(C)CC(=O)C(=Cc2cn(-c3ccccc3)nc2-c2ccccc2)C(=O)C1	0.1%	nt	0.4%	?	-6.1%	-5.2%	nt	nt	nt
COc1ccc(N(C(=O)C2COc3ccccc3O2)C(C(=O)NC2CCCCC2)c2ccccc2)cc1OC (stereo unspecified)	-16.1%	4.9%	-5.9%	10.7%	5.21µM*	-1.0%	3.8	3.9%	2.82µM*
COC(=O)Cc1c(C)c2ccc3c(c2oc1=O)CN(Cc1ccccc1Cl)CO3	?	nt	10.8%	?	-0.4%	i	nt	nt	nt
Cc1cccc(N(C(=O)c2snc(C(N)=O)c2N)C(C(=O)NC2CCCC2)c2ccco2)c1 (stereo unspecified)	5.7%	6.3%	-10.0%	-0.4%	?	5.5%	-10.6	-1.0%	35.5µM*
CC/C(=C\c1ccc(C(=O)OC)cc1)c1cc(OC)cc2oc3ccccc3c12	nt	nt	nt	74.5%	nt	129.4%	nt	nt	nt
Cn1c(=O)c(NC2CCCCC2)c2c3c(cccc31)C(=O)c1ccccc1-2	-17.1%	23.6%	23.6%	0.9%	?	-8.2%	-0.3	11.5%	22.4µM*
CCOc1cc(C=C2C(=O)c3ccccc3C2=O)ccc1OCC(=O)Nc1ccc(C)cc1	4.2%	6.7%	-6.9%	16.9%[57.1 µM]	?	11.7%[57.1 µM]	-3.6	7.1%	15.8µM*
Fc1ccc(Nc2nc(NCc3ccco3)nc3nccnc23)cc1	?	nt	-3.2%	-10.1%	nt	4.1%	nt	nt	nt
Cc1oc2c(C)c3oc(=O)c(CCC(=O)O)c(C)c3cc2c1-c1ccccc1	?	3.55µM*	-0.6%	0.8%	23.3µM*	1.2%	-0.1	50.1µM*	12.6µM*

Screens: PubChem BioAssay, National Center for Advancing Translational Sciences (NCATS)
